Bioassay records (PubChem BioAssay)
This is a sample that favours compounds with a hit; in the whole collection about 2.1% have one here.
HNF4A DNA FP = change in binding of human HNF4A to DNA, primary screen, biochemical, fluorescence polarization, FITC-DNA; Hepatocyte nuclear factor 4-alpha (Homo sapiens), P41235; 1 h; activity change, % at 10 µM; hit rate 0.3% among 360,000; in the data active = activity change above about 30%, passing the limit was not always enough
TPT1 inhibitor = Candida albicans TPT1 enzyme inhibitors, primary screen, biochemical, fluorescence polarization | inhibition, % at 5 µM | AID 1962, 2009 | hit rate 0.81% among 300,000 | recombinant caTPT1, FP RNA substrate dephosphorylation;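 active = inhibition above the mean of all tested compounds plus 3 SD, set per screening campaign, cut at about 24% in these data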
Myeloid diff 2 = induction of myeloid progenitor differentiation, primary screen, cell-based, flow cytometry, MLPCN library; calls only at 10 µM; hit rate 1% among 360,000; ER-HoxA9 myeloid progenitors, lysozyme-GFP differentiation;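 active = normalized GFP-positive differentiation at or above the plate's own cutoff, the solvent-only control mean plus 3 SD; inconclusive = no clear call, values can overlap the other calls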;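 also: cells exposed to compound for four days before flow analysis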
Rpn11 block = Rpn11 (PSMD14) deubiquitinase inhibitors, primary screen, biochemical, fluorescence polarization, uHTS | AID 588493, 2011 | 26S proteasome non-ATPase regulatory subunit 14 (Homo sapiens), O00487 | human 26S proteasome, Ub4-pepOG fluorescence polarization; 20S core pre-blocked with epoxomicin | inhibition, % at 20 µM | hit rate 0.59% among 360,000;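 active = inhibition at 20 µM, scaled to each plate's controls, above about 33%, limit read from the data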
Target sequence (O00487 whole entry, looked up): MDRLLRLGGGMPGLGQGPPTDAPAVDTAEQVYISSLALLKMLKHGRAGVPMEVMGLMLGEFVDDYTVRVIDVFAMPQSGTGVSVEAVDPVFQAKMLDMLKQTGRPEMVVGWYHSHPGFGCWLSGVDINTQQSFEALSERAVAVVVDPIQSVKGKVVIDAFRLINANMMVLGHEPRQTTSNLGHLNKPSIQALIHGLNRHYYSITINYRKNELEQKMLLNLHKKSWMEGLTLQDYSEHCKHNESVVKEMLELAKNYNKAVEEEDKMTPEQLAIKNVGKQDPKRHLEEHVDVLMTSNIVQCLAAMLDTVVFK
TPT1 inh confirm = Candida albicans TPT1 inhibitors, confirmation, biochemical, fluorescence polarization, triplicate; hit rate 74% among 2,400; inhibition, % at 5 µM; shares compounds with TPT1 inhibitor; recombinant caTPT1, RNase T1 coupled;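 active = inhibition above the primary screen limit, the mean inhibition of all tested compounds plus 3 SD, cut at about 25% in these data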
RNase T1 counter = RNase T1 inhibitors, counter-screen for TPT1 inhibitor project, biochemical, fluorescence polarization. shares compounds with TPT1 inhibitor. inhibition, % at 5 µM. AID 2153, 2009. hit rate 83% among 2,400. RNase T1 cleavage, 1536-well;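 active = inhibition above the solvent-only control well mean plus 3 SD, limit set per screening run, cut at about 23% in these data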;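 also: inhibitors block cleavage so intact labeled substrate keeps polarization high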
Target sequence (P00651 whole entry, looked up): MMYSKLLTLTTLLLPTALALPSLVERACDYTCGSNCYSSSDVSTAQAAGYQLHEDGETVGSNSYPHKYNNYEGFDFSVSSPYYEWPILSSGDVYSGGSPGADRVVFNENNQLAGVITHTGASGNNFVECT
Rpn11 confirm = Rpn11 (PSMD14) deubiquitinase inhibitors, confirmation, biochemical, fluorescence polarization, single concentration; shares compounds with Rpn11 block; purified human 26S proteasome, Ub4-pepOG fluorescence polarization; proteasome pretreated with epoxomicin; inhibition, % at 20 µM; hit rate 29% among 1,900; AID 602318, 2012
MMP-2 counter = MMP-2 enzyme inhibition, confirmation, counter-screen for RPN11 inhibitor project, biochemical, fluorescence, single concentration; hit rate 4% among 1,900; AID 602330, 2012; shares compounds with Rpn11 block; inhibition, % at 20 µM; recombinant MMP-2, FRET peptide cleavage fluorescence;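 also: human MMP-2 activated beforehand with APMA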
Thrombin inh = bovine thrombin protease inhibition, confirmation, counter-screen for Rpn11 inhibitor project, biochemical, fluorescence polarization, single concentration; shares compounds with Rpn11 block; bovine thrombin cleavage of Ub4-pepOG; inhibition, % at 20 µM; hit rate 13% among 1,900;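 active = mean inhibition at least 40% at 20 µM, or signal 3 deviations below plate average, so some actives read negative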
Of the large screens only hits and unclear results are named; the others gave an inactive call (follow-up assays come after a bar, where shown). Rule as the data show it, unless noted: active = inhibition above about 40%; inactive = the rest.

O=[N+]([O-])c1ccc(N(c2ccccc2)c2ccccc2)cc1	TPT1 inhibitor 29.7 (not shown: Rpn11 block) | TPT1 inh confirm 31.8 | RNase T1 counter 46.2
C[C@]12CCC[C@H](O1)c1c(cc3c(c1O)C(=O)c1c(O)cc(O)cc1C3=O)O2	TPT1 inhibitor 80, Rpn11 block 52 | TPT1 inh confirm 89 | RNase T1 counter 99 | Rpn11 confirm 47 | MMP-2 counter inactive | Thrombin inh inactive
CCOC(=O)c1ccc(/C=C2/C=C(c3ccccc3)N(c3ccc(Cl)c(C(=O)O)c3)C2=O)cc1	TPT1 inhibitor 61.9, Rpn11 block 68.1 | TPT1 inh confirm 74.4 | RNase T1 counter 80.2 | Rpn11 confirm 155.7 | MMP-2 counter inactive | Thrombin inh 152.5
Cn1cc(CCC(=O)NCCCc2ccccc2)c2ccccc21	none
OCC[C@H]1C[C@H](O)[C@@H](O)[C@]2(OCc3ccccc32)O1	none
CCOc1ccc2nc(N/C(N)=N/C(=S)Nc3ccc(C)c(C)c3)nc(C)c2c1	none
COc1cc(/C=C2/C(=O)N(c3cccc(Br)c3)N=C2C)cc(OC)c1O	TPT1 inhibitor 69.9, Rpn11 block 78.2 | TPT1 inh confirm 86.4 | RNase T1 counter 90.6 | Rpn11 confirm 80.2 | MMP-2 counter inactive | Thrombin inh 59.9
CN(C)c1ccc(C=c2c3cc([N+](=O)[O-])ccc3n3c2cc(-c2ccccc2)[n+]3C)cc1	Myeloid diff 2 inconclusive (no result: TPT1 inhibitor)
CC(C)C(=O)Nc1ccc(-c2nnc(-c3ccccc3)o2)cc1	none (no result: TPT1 inhibitor)
COC(=O)C1=C(C)N=c2s/c(=C/c3ccoc3)c(=O)n2C1c1ccccc1 (stereo not given)	HNF4A DNA FP 45.3, TPT1 inhibitor 58.1, Rpn11 block 107.4 | TPT1 inh confirm 61.3 | RNase T1 counter 72.7 | Rpn11 confirm 47.9 | MMP-2 counter inactive | Thrombin inh 47.4
O=C1N(Cc2cccc(Cl)c2)C[C@@H]2C[C@@H](c3cccc4ncccc34)N3CCC[C@@]123	none
COc1ccc(N/C=C/C(=O)c2sc(-c3ccccc3)nc2C)cc1	TPT1 inhibitor 71.1, Rpn11 block 39.8 | TPT1 inh confirm 51.6 | RNase T1 counter 64.7 | Rpn11 confirm inactive | MMP-2 counter inactive | Thrombin inh inactive
Cc1ccc(CNC(=O)/C(C#N)=C\c2ccc(N(C)C)cc2)cc1	TPT1 inhibitor 57.9 (no result: HNF4A DNA FP, Myeloid diff 2, Rpn11 block) | TPT1 inh confirm 63.9 | RNase T1 counter 79.9
CCOC(=O)c1c(C)[nH]c(O)c1C=Nc1ccc(C(F)(F)F)cc1	TPT1 inhibitor 35.6, Rpn11 block 49.3 | TPT1 inh confirm 30.4 | RNase T1 counter 39.6 | Rpn11 confirm inactive | MMP-2 counter inactive | Thrombin inh inactive
N#Cc1cc(Sc2ccccn2)c([N+](=O)[O-])cc1C#N	TPT1 inhibitor 38.3, Myeloid diff 2 active, Rpn11 block 57.4 | TPT1 inh confirm 35.8 | RNase T1 counter 45.1
COc1ccc(NC(=O)N2CCCC(CCC(=O)N(C)CCc3ccccn3)C2)cc1 (stereo not given)	none
COc1ccc(C2C=C(C34CC5CC(CC(C5)C3)C4)NC(=S)N2)cc1 (stereo not given)	none
Nc1c(C(=O)Nc2ccccc2F)sc2nc(-c3ccco3)ccc12	TPT1 inhibitor 30.6, Rpn11 block 44.4 | TPT1 inh confirm 26.9 | RNase T1 counter 37.7 | Rpn11 confirm inactive | MMP-2 counter inactive | Thrombin inh inactive
CC(=O)c1cc(NC(=O)c2cccc(C(F)(F)F)c2)c(=O)oc1C	none
N#Cc1c(SCC(=O)Nc2nncs2)sc2c(O)cc(=O)[nH]c12	TPT1 inhibitor 76.2, Rpn11 block 52.7 | TPT1 inh confirm inactive | RNase T1 counter inactive | Rpn11 confirm inactive | MMP-2 counter 52.1 | Thrombin inh inactive
COc1cc(C(=O)N2CCN(C)C(C)C2)ccc1OC1CCN(C(C)=O)CC1 (stereo not given)	none
CC1(C(=O)NCc2cccc(C(F)(F)F)c2)CCN1C1Cc2ccccc2C1 (stereo not given)	none (no result: TPT1 inhibitor)
CC(/C=C1\SC(=S)N(CCC(=O)Nc2cccc(C(=O)O)c2)C1=O)=C\c1ccccc1	TPT1 inhibitor 25, Rpn11 block 40 | TPT1 inh confirm 43 | RNase T1 counter 56 | Rpn11 confirm 122 | MMP-2 counter inactive | Thrombin inh inactive
O=C1/C(=C/c2cccs2)CCC/C1=C\c1cccs1	none
Cc1sc2nc(CSC(C)C(=O)Nc3ccc(C#N)cc3)[nH]c(=O)c2c1C (stereo not given)	TPT1 inhibitor 28.7, Rpn11 block 45.5 | TPT1 inh confirm 37.6 | RNase T1 counter 49.3 | Rpn11 confirm inactive | MMP-2 counter inactive | Thrombin inh inactive
Cc1sc2nc(CSCC(=O)Nc3ccccc3C#N)[nH]c(=O)c2c1C	TPT1 inhibitor 36.9, Myeloid diff 2 active, Rpn11 block 49.2 | TPT1 inh confirm 47.1 | RNase T1 counter 60.8 | Rpn11 confirm 45.8 | MMP-2 counter inactive | Thrombin inh inactive
CCOc1ncccc1C(=O)Nc1cc(S(=O)(=O)N2CCCCC2)ccc1OC	none (no result: TPT1 inhibitor)
COc1ccc(S(=O)(=O)N2CCN(C(=O)C3CC(=O)N(c4ccccc4F)C3)CC2)cc1OC (stereo not given)	none (no result: TPT1 inhibitor)
Cc1ccc(S(=O)(=O)N(C)C[C@@H]2OCCCC[C@H](C)Oc3ccc(NC(=O)Nc4ccc(F)cc4)cc3C(=O)N([C@H](C)CO)C[C@H]2C)cc1	none (no result: TPT1 inhibitor)
COc1ccc(NS(=O)(=O)c2cc([N+](=O)[O-])ccc2N/N=C\c2c(C)[nH]c3ccccc23)cc1	HNF4A DNA FP 64.5, TPT1 inhibitor 71.6, Myeloid diff 2 active (not shown: Rpn11 block) | TPT1 inh confirm 74.5 | RNase T1 counter 85.7
CCNC(=O)C1CC(=O)N(c2ccc(OCC)cc2)C1 (stereo not given)	none
O=C(Nc1nc2c(s1)CN(Cc1ccccc1)CC2)c1c(F)cccc1F	TPT1 inhibitor 24.4, Rpn11 block 46.1 | TPT1 inh confirm 36.8 | RNase T1 counter 48.8 | Rpn11 confirm inactive | MMP-2 counter inactive | Thrombin inh inactive
O=C(CCN1C(=O)/C(=C\c2ccco2)SC1=S)Nc1ccc(C(=O)O)c(O)c1	TPT1 inhibitor 25, Myeloid diff 2 inconclusive, Rpn11 block 70 | TPT1 inh confirm inactive | RNase T1 counter inactive | Rpn11 confirm inactive | MMP-2 counter inactive | Thrombin inh inactive
O=C(NCc1ccc(OC(F)(F)F)cc1)c1cccc2c1C(=O)c1ccc(N3CCCCC3)cc1S2(=O)=O	none (no result: TPT1 inhibitor)
CC(=Nc1ccc(O)cc1)c1sc2ccccc2c1O	TPT1 inhibitor 55 | TPT1 inh confirm 65 | RNase T1 counter 80
Cc1nc(NCc2ccco2)c2c(C)c(C)sc2n1	Myeloid diff 2 inconclusive
CCN1C(=S)SC(=O)C1=C1C=C(C)N(Cc2ccco2)C(C)=C1	TPT1 inhibitor 162.6, Rpn11 block 45.9 (no result: Myeloid diff 2) | TPT1 inh confirm 126.1 | RNase T1 counter 131.4 | Rpn11 confirm inactive | MMP-2 counter inactive | Thrombin inh inactive
